Tested on: Vero E6 infected with SARS-CoV-2
Assay: inhibition of SARS-CoV-2 cytopathic effect; higher = more antiviral protection, active = above 15
Conditions: 48 h

Measured: inhibition of SARS-CoV-2 cytopathic effect

C=C(C)[C@@H]1CC[C@]2(C(=O)O)CC[C@]3(C)[C@H](CC[C@@H]4[C@@]5(C)CC[C@H](O)C(C)(C)[C@@H]5CC[C@]43C)[C@@H]12 [betulinic-acid]
inactive: 1 nM -1.47% | 8.33 nM -3.53% | 100 nM -2.01% | 833.33 nM 0.38% | 10000 nM 0.04%

FC(F)(F)c1cccc(-c2noc(-c3cc(-c4ccccc4)c(C(F)(F)F)s3)n2)c1
inactive: 1 nM 1.19% | 8.33 nM 0.95% | 100 nM -0.54% | 833.33 nM 1.01% | 10000 nM 1.68%

Cc1ccsc1/C=C/C1=NCCCN1C [morantel]
inactive: 1 nM -0.99% | 8.33 nM -3.26% | 100 nM -2.09% | 833.33 nM -5.69% | 10000 nM -0.33%

Cc1cc(N2CCN([C@@H]3CN[C@H](C(=O)N4CCSC4)C3)CC2)n(-c2ccccc2)n1 [teneligliptin]
inactive: 1 nM 0.52% | 8.33 nM 1.21% | 100 nM 1% | 833.33 nM 1.12% | 10000 nM -2.67%

CC(CNC1CCCCC1)OC(=O)c1ccccc1 (stereo not given) [hexylcaine]
inactive: 1 nM 2.92% | 8.33 nM -0.38% | 100 nM -0.1% | 833.33 nM -11% | 10000 nM -2.93%

COc1cccc(N2CCN(C3=Nc4c(F)cccc4[C@H](CC(=O)O)N3c3cc(C(F)(F)F)ccc3OC)CC2)c1 [letermovir]
inactive: 1 nM -1.18% | 8.33 nM 0.62% | 100 nM 0.16% | 833.33 nM 0.96% | 10000 nM 1.82%

CN(C)c1cc(CNCC(C)(C)C)c(O)c2c1C[C@H]1C[C@H]3[C@H](N(C)C)C(O)=C(C(N)=O)C(=O)[C@@]3(O)C(O)=C1C2=O [omadacycline]
inactive: 1 nM -0.66% | 8.33 nM 0.51% | 100 nM 1.58% | 833.33 nM -0.64% | 10000 nM -1.14%

O=S(=O)(c1ccccc1)c1cnc2c(N3CCNCC3)cccc2c1
inactive: 1 nM -2.8% | 8.33 nM -0.02% | 100 nM -3.01% | 833.33 nM 0.98% | 10000 nM 1.43%

Cc1ccc(C(=O)Nc2ccc(Oc3cc4cnn(C)c4cc3-c3cn[nH]c3)c(F)c2)c(=O)n1-c1ccc(F)cc1
inactive: 1 nM -0.46% | 8.33 nM 1.35% | 100 nM -1.01% | 833.33 nM -1.13% | 10000 nM -2.06%

CC(OC(=O)NCC1(CC(=O)O)CCCCC1)OC(=O)C(C)C (stereo not given) [gabapentin-enacarbil]
inactive: 1 nM -7.45% | 8.33 nM -8.92% | 100 nM -4.27% | 833.33 nM -4.9% | 10000 nM -8.44%

C=C(C)[C@H]1CN[C@H](C(=O)O)[C@H]1CC(=O)O [kainic-acid]
inactive: 1 nM -1.66% | 8.33 nM 0.99% | 100 nM 0.37% | 833.33 nM -1.94% | 10000 nM -0.79%

CN(C)CC/C=C1/c2ccccc2COc2ccccc21 [doxepin]
inactive: 1 nM -0.79% | 8.33 nM 1.36% | 100 nM 1.85% | 833.33 nM -1.94% | 10000 nM -2.1%

COC(=O)N/N=C/c1c[n+]([O-])c2ccccc2[n+]1[O-] [carbadox]
inactive: 1 nM -0.14% | 8.33 nM -0.55% | 100 nM 0.99% | 833.33 nM -11.6% | 10000 nM 0.87%

Cc1cc(C)c2c(N)c(C(=O)NCc3ccc(Cl)cc3)sc2n1
inactive: 1 nM 1.18% | 8.33 nM -1.88% | 100 nM -0.97% | 833.33 nM -0.85% | 10000 nM 0.14%

CC1(C)S[C@@H]2[C@H](NC(=O)[C@H](N)c3ccc(O)cc3)C(=O)N2[C@H]1C(=O)O [amoxicillin]
inactive: 1 nM -2.41% | 8.33 nM -1% | 100 nM -0.76% | 833.33 nM -0.16% | 10000 nM -2.88%

CCOC(=O)OC(C)OC(=O)[C@@H]1N2C(=O)[C@@H](NC(=O)[C@H](N)c3ccccc3)[C@H]2SC1(C)C (stereo not given in full) [bacampicillin]
inactive: 1 nM 8.5% | 8.33 nM 1.16% | 100 nM -0.89% | 833.33 nM -1.91% | 10000 nM -2.49%

CN[C@@H]1[C@@H](O)[C@@H](O[C@@H]2[C@@H](O)[C@H](O[C@H]3OC(CN)=CC[C@H]3N)[C@@H](N)C[C@H]2N)OC[C@]1(C)O [Sisomicin (sulfate)]
inactive: 1 nM 0.02% | 8.33 nM 0.45% | 100 nM 0.885% | 833.33 nM -0.63% | 10000 nM -0.58%

O=CN1CCC(C(=O)NCCN2CCC(=C3c4ccccc4C=Cc4ccccc43)CC2)CC1
inactive: 1 nM 1.02% | 8.33 nM 0.48% | 100 nM 0.42% | 833.33 nM -2.21% | 10000 nM 1.23%

Nc1ccc(S(=O)(=O)Nc2ccnn2-c2ccccc2)cc1 [sulfaphenazole]
inactive: 1 nM 2% | 8.33 nM 2.26% | 100 nM 1.62% | 833.33 nM 2.18% | 10000 nM -0.83%

Nc1ccn([C@@H]2O[C@H](CO)[C@@H](O)[C@@H]2O)c(=O)n1 [cytarabine]
inactive: 1 nM -0.13% | 8.33 nM 2.91% | 100 nM 2.21% | 833.33 nM -1% | 10000 nM -2.58%

CC(C)(CCCCCC(O)CCCCCC(C)(C)C(=O)O)C(=O)O [bempedoic-acid]
inactive: 1 nM 0.91% | 8.33 nM 0.43% | 100 nM 0.18% | 833.33 nM 0.98% | 10000 nM 1.16%

C#Cc1cccc(Nc2ncnc3cc4c(cc23)OCCOCCOCCO4)c1 [icotinib]
inactive: 1 nM 1.1% | 8.33 nM 0.11% | 100 nM -1.65% | 833.33 nM -2.37% | 10000 nM -5.92%

CCOC(=O)NNc1ccc(N(CC)CC(C)O)nn1 (stereo not given) [cadralazine]
inactive: 1 nM -0.85% | 8.33 nM -0.3% | 100 nM -1.93% | 833.33 nM -1.81% | 10000 nM 0.1%

CC(C)(C(=O)NCC(F)(F)C(F)(F)F)C(=O)N[C@@H]1C(=O)Nc2ccccc2-c2ccccc21
inactive: 1 nM -4.06% | 8.33 nM -4.36% | 100 nM -4.95% | 833.33 nM -5.35% | 10000 nM -3.87%

N#C/C(=C\c1ccc(O)c(O)c1)C(N)=O [tyrphostin-AG-99]
inactive: 1 nM 3.54% | 8.33 nM 0.59% | 100 nM -0.43% | 833.33 nM 3.25% | 10000 nM 0.46%

O=C(NCC(=O)N1CCCC1)Nc1ccc2cnccc2c1
inactive: 1 nM -2.26% | 8.33 nM 0.25% | 100 nM 0.13% | 833.33 nM 1% | 10000 nM -1.4%

CC12CCC(CC1=O)C2(C)C (stereo not drawn) [camphor-(+)]
inactive: 1 nM 1.23% | 8.33 nM 0.085% | 100 nM -0.16% | 833.33 nM 1.82% | 10000 nM -0.53%

Nc1ccn(C[C@@H](CO)OCP(=O)(O)O)c(=O)n1 [cidofovir]
inactive: 1 nM -0.38% | 8.33 nM 0.11% | 100 nM -1.45% | 833.33 nM -1.91% | 10000 nM -2.8%

CC(=O)Nc1cccc2c1c(Sc1ccc(Cl)cc1)c(C)n2CC(=O)O
inactive: 1 nM -2.31% | 8.33 nM -3.4% | 100 nM -2.21% | 833.33 nM -0.59% | 10000 nM -0.66%

COc1cc(/C=C/C(=O)O)ccc1O [ferulic-acid]
inactive: 1 nM 2.44% | 8.33 nM -0.76% | 100 nM -1.01% | 833.33 nM 3% | 10000 nM -0.17%

CC1=C(/C=C/C(=C/C=C/C(C)=C/C(=O)O)c2ccc(C)cc2)C(C)(C)CCC1
inactive: 1 nM 0.94% | 8.33 nM 2.92% | 100 nM 1% | 833.33 nM 1.71% | 10000 nM 6.23%

Cc1sc(N)c(C(=O)c2cccc(C(F)(F)F)c2)c1C
inactive: 1 nM 1.09% | 8.33 nM -1.79% | 100 nM -3.31% | 833.33 nM -3.27% | 10000 nM -2.62%

CO[C@@]1(NC(=O)Cc2cccs2)C(=O)N2C(C(=O)O)=C(COC(N)=O)CS[C@@H]21 [cefoxitin]
inactive: 1 nM -0.07% | 8.33 nM -1.13% | 100 nM -0.89% | 833.33 nM 0.12% | 10000 nM 1.09%

CC1(C)CC(O)CC(C)(C)N1[O] [tempol]
inactive: 1 nM 9.35% | 8.33 nM 1.45% | 100 nM -0.66% | 833.33 nM 1.43% | 10000 nM 1.53%

Cc1ccc(CNc2ncnc3ccc(-c4ccc(CO)o4)cc23)o1
inactive: 1 nM -1.31% | 8.33 nM 0.26% | 100 nM 0.15% | 833.33 nM -0.45% | 10000 nM 1.88%

CC(=O)c1ccc2c(c1)N(CCCN(C)C)c1ccccc1S2 [acepromazine]
inactive: 1 nM -0.95% | 8.33 nM 1.58% | 100 nM -2.17% | 833.33 nM -3.24% | 10000 nM -1.2%

O=C(N/N=C/c1ccc([N+](=O)[O-])o1)c1cc([N+](=O)[O-])cc([N+](=O)[O-])c1O [nifursol]
inactive: 1 nM 0.19% | 8.33 nM 3.21% | 100 nM 2.56% | 833.33 nM 2.62% | 10000 nM 2.82%

CC(C)c1c2cc(-c3ccnc(N[C@H]4CC[C@H](NC5CCOCC5)CC4)n3)ccc2nn1C
inactive: 1 nM -0.19% | 8.33 nM -1.61% | 100 nM -2.09% | 833.33 nM -20.8% | 10000 nM -0.88%

COc1ccc(S(=O)(=O)Nc2c(C)cc(C)cc2C)cc1
inactive: 1 nM 0.3% | 8.33 nM -0.36% | 100 nM 2.29% | 833.33 nM 2.21% | 10000 nM 0.94%

O=C(CCCl)NCCc1ccccc1 [fenaclon]
inactive: 1 nM 4.5% | 8.33 nM -2.28% | 100 nM 0.58% | 833.33 nM -1.53% | 10000 nM -1.25%

From the supplement of paper PMC13380429
